# TAR Tat displ = HIV-1 TAR-Tat binding disruption; z-score (test concentration not listed); 100,000 compounds, 0.6% hits; HIV-1 TAR RNA, Tat peptide displacement FRET; stronger effect = higher value; AID 1259389; active = z-score of 3 or more in at least 2 runs
# CDC25B-CDK2 inh = human CDC25B-CDK2/CyclinA binding inhibition; 94,000 compounds, 0.72% hits; HTRF CDC25B-CDK2/CyclinA binding, anti-His/anti-Flag; stronger effect = higher value; z-score (test concentration not listed); in the data active = z-score above about 3.2
# The depositor's hits bear a star; . = not tested or not shown; ! = not active in a repeat. Most compounds without a hit are left out; they make up all but 0.86% or so of the library.
SMILES,TAR Tat displ,CDC25B-CDK2 inh
COc1ccc(Br)cc1C1SCC(=O)Nc2c1c(C)nn2-c1ccc(F)cc1 (configuration not stated),0.29,-0.06
Cc1cc2c(C(C)C)c(O)c(O)c(C=O)c2c(O)c1-c1c(C)cc2c(C(C)C)c(O)c(O)c(C=O)c2c1O,26*!,-0.45
CCOc1cc(C2SCC(=O)Nc3c2c(C)nn3-c2nc3ccccc3s2)ccc1O (configuration not stated),0.69,-1.1
C[C@H](N)[C@H](O)c1ccc(O)c(O)c1,8.2*,.
CN(C)[C@@H]1C(=O)C(C(N)=O)=C(O)[C@@]2(O)C(=O)C3=C(O)c4c(O)cccc4[C@@](C)(O)[C@H]3[C@H](O)[C@@H]12,22*,.
O=[N+]([O-])c1ccc(O)c([N+](=O)[O-])c1,1.9,.
CNCCc1c[nH]c2ccccc12,.,-0.91
CCC12CN3CC(C)(CN(C1)C3c1cccnc1)C2=O (configuration not stated),0.3,-0.47
CCc1ccc(CNCCc2c[nH]c3ccccc23)cc1,0.71,-0.73
CN1CCC2=NN(c3ccccc3)C(=O)C2C1 (configuration not stated),.,-1.5
Cc1c2ccncc2c(C)c2c1[nH]c1ccccc12,-7.3,4.2*
NC(Cc1cc(O)c(O)cc1O)C(=O)O (configuration not stated),.,20*
CC[C@@H](CO)NC(=O)[C@@H]1C=C2c3cccc4c3c(cn4C)C[C@H]2N(C)C1,.,1.1
CN(C)CCN(C(=O)COc1ccc(Cl)cc1)c1nc2c(F)cc(F)cc2s1,1.3,.
COc1cc2c(cc1OC)-c1c(OC)c(OC)cc3c1C(C2)N(C)CC3 (configuration not stated),6.3*,-6.7
COc1cc2c(cc1O)C[C@H]1c3c(cc(O)c(OC)c3-2)CCN1C,13*,.
COc1cccc2sc(N(CCN(C)C)C(=O)COc3ccccc3)nc12,1.7,.
O=C1C2CCN(CC2)C1Cc1ccc(OCCOc2ccccc2)cc1 (configuration not stated),0.32,-0.64
CCn1c(N2CCNCC2)nc2ccccc21,-0.66,-1.2
Cc1[nH]nc2c1C(c1ccc(F)cc1F)SCC(=O)N2 (configuration not stated),3.1,-0.54
CCN1CCc2nc3sc(C(=O)OC(C)C)c(N)c3cc2C1,-0.67,1.4
NC(N)=N/N=C/c1ccc(/C=N/N=C(N)N)cc1,.,7.6*
COc1cccc(CN2CCN(Cc3cc(Br)ccc3O)CC2)c1,0.7,16*
CCCCCn1c(N)c(C(=O)OC)c2nc3ccccc3nc21,0.97,1.8
C=CCOc1ccccc1C1SCC(=O)Nc2n[nH]c(C)c21 (configuration not stated),-0.5,-1.4
SMILES,TAR Tat displ,CDC25B-CDK2 inh
COc1ccc(C2CC(=O)C3=C(C2)NC(=O)CC3c2ccc(Br)cc2)cc1OC (configuration not stated),-1.2,-0.92
CCn1nc(-c2ccccc2)nc2c(=O)n(C)c(=O)nc1-2,-7.7,-0.92
COc1ccc2nc3sc(C(=O)N4CCC5(CC4)OCCO5)cc3cc2c1,.,-0.16
CCN1CCN(c2ccc3nnc(C)n3n2)CC1,1.8,-2.1
CCN1CCN(Cc2csc(C)c2C)CC1,0.39,.
CC[C@@H](C)C(=O)O[C@H]1[C@H](O)[C@H]2[C@@H](CN3C[C@@H](C)CC[C@H]3[C@@]2(C)O)[C@@H]2C[C@]34OC5(O)[C@@H](OC(=O)C(C)(O)C(C)O)CC[C@@]3(C)[C@@H]5[C@@H](OC(C)=O)[C@@H](OC(C)=O)[C@H]4[C@@]21O (some centres not stated),10*,.
CNCCc1c[nH]c2ccc(O)cc12,.,9.8*
COC(=O)c1sc2nc3c(cc2c1N)CN(C)CC3,-0.26,0.56

# High-throughput results as filed in PubChem.
